This note sets out measurements from PubChem BioAssay (NCI).

The panel holds about 79,000 compounds, 15% with a hit somewhere; the sample as a whole holds those more often. Values without a mark were called inactive. The source made the active and inactive calls. Cut-off read from the data, not from the text of the source: active = growth inhibition above about 70%; inactive = the rest.

The first test in a line: NCI Yeast Anticancer Drug Screen. Data for the mlh1 rad18 strain (AID 175). Particulars: S. cerevisiae mlh1 rad18 strain growth inhibition; at 5.0 µM (retest, dose inferred, filed as 0.5); hits give high values. Summed up: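 Compound-treated yeast growth, normalised to vehicle controls. Strain bears defined DNA repair mutations.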
In the case of `O=C(OC1C2CCC2C2CC21)c1ccc([N+](=O)[O-])cc1[N+](=O)[O-]` (stereo not drawn), the growth inhibition was 25%.

In the case of `N#CCc1nc2c(s1)C(=O)c1ccccc1C2=O`, the growth inhibition was 67%.

For `CC1=C(C(=S)Nc2ccc(Cl)c(C(=O)OC(C)C)c2)SCCO1`, the growth inhibition was 21%.

As to `O=C1C(Cl)=C(c2ccc([N+](=O)[O-])cc2)C(=O)c2c(O)cccc21`, the growth inhibition is 99% (active).

Regarding `CCOc1ccc2nc(C)cc(C)c2c1`, the growth inhibition was -4%.

With `CN(C)CC(O)c1cc(-c2ccc(Cl)cc2)nc2c(Cl)cc(Cl)cc12` (stereo not drawn), the growth inhibition was 46%.

With `CCCC(=S)N1CCOCC1`, the growth inhibition was -2%.

For the molecule `C/C(=C/CC1CCC2C3=CCC4CC(O)CCC4(C)C3CCC12C)C(C)C(C)C` (stereo not drawn), the growth inhibition is 13%.

`NCC(O)CSc1ccc(Cl)c(Cl)c1` (stereo not drawn): the growth inhibition is 4%.

Take `CCCCCCCCC(=O)NCCCNCCCNC(=O)CCCCCCCC`: the growth inhibition is -11%.

As for `O=C1c2ccc(O)cc2C(=O)c2c1ccc(O)c2O`, the growth inhibition is 45%.

In the case of `Clc1nc(Cl)c(Cl)c(-c2ccccc2)n1`, the growth inhibition was 55%.

For `Cc1ccc(-c2c(C#N)c(-c3ccc(Cl)cc3)c(C#N)c(=O)n2NS(=O)(=O)c2ccccc2)cc1`, the growth inhibition is 31%.

As to `CC(CCC(=O)O)(c1cc(Br)c(O)c(Br)c1)c1cc(Br)c(O)c(Br)c1`, the growth inhibition was -14%.

As for `N#CC(C(=O)CCCC(=O)Nc1ccc(Cl)cc1)c1ccccc1Cl` (stereo not drawn), the growth inhibition is -2%.

As to `Cc1ccc(S(=O)(=O)S/C(=N\c2ccccn2)Nc2ccccn2)cc1`, the growth inhibition is 85% (active).

As for `NC(=O)C1CCCN1C(=O)C1CCCN(Cc2cc(CN3CCCC(C(=O)N4CCCC4C(N)=O)C3)cc(CN3CCCC(C(=O)N4CCCC4C(N)=O)C3)c2)C1` (stereo not drawn), the growth inhibition was -7%.

In the case of `O=C(/C=C\c1cccc2ccccc12)c1ccccn1`, the growth inhibition is 9%.

Consider `COC(=O)c1cccc2c1C(=O)c1ccccc1-2`, for which the growth inhibition is -2%.

Take `Cn1c(=S)c2[nH]c(SCCN3CCCCC3)nc2n(C)c1=O`: the growth inhibition was 22%.

On to `CN(C)CCCSc1c2ccccc2nc2cccc([N+](=O)[O-])c12`, for which the growth inhibition was 2%.

In the case of `CCCCCCCCN(CCCCCCCC)CC(O)c1cc(-c2ccc(Cl)cc2)nc2c(Cl)cccc12` (stereo not drawn), the growth inhibition is 3%.

As for `CCCCCCCCCCCCS`, the growth inhibition was 3%.

Consider `COC(=O)c1nc(=S)[nH]c(C(=O)OC)c1C(=O)c1ccc([N+](=O)[O-])cc1`, for which the growth inhibition was -2%.

For the molecule `Cc1[nH]c2ccccc2c1C1=CC2(C)Nc3ccccc3C2C(C)(C)C1` (stereo not drawn), the growth inhibition is -1%.

Turning to `CCCCCCCCN(CCCCCCCC)CC(O)c1cc(-c2ccc(OC)cc2)nc2cc(Cl)ccc12` (stereo not drawn), the growth inhibition was 7%.

Take `O=C(CC(C[N+](=O)[O-])c1ccc2c(c1)OCO2)c1ccccc1` (stereo not drawn): the growth inhibition was -4%.

Regarding `CN(C)CCN(C)CCC(=O)/C=C/c1ccccc1`, the growth inhibition was 99% (active).

With `NC(N)=NC(N)=Nc1ccc(-c2ccccc2)cc1`, the growth inhibition is 4%.

`O=[N+]([O-])c1ccccc1NCCO`: the growth inhibition is 2%.

With `Cn1c2c(c3ccccc31)CCN(CCN1CCN(c3cccc(Cl)c3)CC1)C2=O`, the growth inhibition was 10%.

As to `CC(=O)Oc1c2c(c(C)c3ccccc13)C(=O)c1cccnc1C2=O`, the growth inhibition is 3%.

In the case of `O=C(/C(=C/c1ccc2c(c1)OCO2)c1ccccc1)c1ccc(OCCN2CCCC2)cc1`, the growth inhibition is 5%.

In the case of `O=C1C(=O)c2cc(Cl)ccc2-c2ccc(Cl)cc21`, the growth inhibition is 30%.

Regarding `C/C(=N/NC(=O)Nc1ccc(N=Nc2ccccc2)cc1)c1cccnc1`, the growth inhibition was 5%.

Take `CC(Cl)C(=O)Nc1cc2ccccc2oc1=O` (stereo not drawn): the growth inhibition was -21%.

Turning to `CC(C)c1ccc2c(c1)CCC1C(C)(CN)CCCC21C` (stereo not drawn), the growth inhibition is 32%.

Consider `CN(NC1OC(=O)c2ccccc21)c1ccc(C(F)(F)F)cc1[N+](=O)[O-]` (stereo not drawn), for which the growth inhibition was 47%.

In the case of `CCCC(CC)c1c(O)c(O)c(C(CC)CCC)c(C(CC)CCC)c1C(CC)CCC` (stereo not drawn), the growth inhibition is -13%.

The same test, now with this note: S. cerevisiae mlh1 rad18 strain growth inhibition; at 50.0 µM (retest, dose inferred, filed as 5.0); hits give high values.
Turning to `O=C(OC1C2CCC2C2CC21)c1ccc([N+](=O)[O-])cc1[N+](=O)[O-]` (stereo not drawn), the growth inhibition was 98% (active).

For the molecule `N#CCc1nc2c(s1)C(=O)c1ccccc1C2=O`, the growth inhibition is 99% (active).

As to `CC1=C(C(=S)Nc2ccc(Cl)c(C(=O)OC(C)C)c2)SCCO1`, the growth inhibition was 50%.

Consider `O=C1C(Cl)=C(c2ccc([N+](=O)[O-])cc2)C(=O)c2c(O)cccc21`, for which the growth inhibition was 97% (active).

On to `CCOc1ccc2nc(C)cc(C)c2c1`, for which the growth inhibition is 63%.

Take `CN(C)CC(O)c1cc(-c2ccc(Cl)cc2)nc2c(Cl)cc(Cl)cc12` (stereo not drawn): the growth inhibition was 99% (active).

Regarding `CCCC(=S)N1CCOCC1`, the growth inhibition is -3%.

For `C/C(=C/CC1CCC2C3=CCC4CC(O)CCC4(C)C3CCC12C)C(C)C(C)C` (stereo not drawn), the growth inhibition is 89% (active).

`NCC(O)CSc1ccc(Cl)c(Cl)c1` (stereo not drawn): the growth inhibition is 7%.

Take `CCCCCCCCC(=O)NCCCNCCCNC(=O)CCCCCCCC`: the growth inhibition was -11%.

Take `O=C1c2ccc(O)cc2C(=O)c2c1ccc(O)c2O`: the growth inhibition was 97% (active).

On to `Clc1nc(Cl)c(Cl)c(-c2ccccc2)n1`, for which the growth inhibition is 77% (active).

As to `Cc1ccc(-c2c(C#N)c(-c3ccc(Cl)cc3)c(C#N)c(=O)n2NS(=O)(=O)c2ccccc2)cc1`, the growth inhibition is 49%.

Consider `CC(CCC(=O)O)(c1cc(Br)c(O)c(Br)c1)c1cc(Br)c(O)c(Br)c1`, for which the growth inhibition was 87% (active).

In the case of `N#CC(C(=O)CCCC(=O)Nc1ccc(Cl)cc1)c1ccccc1Cl` (stereo not drawn), the growth inhibition was 4%.

For `Cc1ccc(S(=O)(=O)S/C(=N\c2ccccn2)Nc2ccccn2)cc1`, the growth inhibition was 29%.

For the molecule `NC(=O)C1CCCN1C(=O)C1CCCN(Cc2cc(CN3CCCC(C(=O)N4CCCC4C(N)=O)C3)cc(CN3CCCC(C(=O)N4CCCC4C(N)=O)C3)c2)C1` (stereo not drawn), the growth inhibition was -1%.

Regarding `O=C(/C=C\c1cccc2ccccc12)c1ccccn1`, the growth inhibition was 99% (active).

Take `COC(=O)c1cccc2c1C(=O)c1ccccc1-2`: the growth inhibition was -6%.

Turning to `Cn1c(=S)c2[nH]c(SCCN3CCCCC3)nc2n(C)c1=O`, the growth inhibition is 55%.

Take `CN(C)CCCSc1c2ccccc2nc2cccc([N+](=O)[O-])c12`: the growth inhibition was -5%.

On to `CCCCCCCCN(CCCCCCCC)CC(O)c1cc(-c2ccc(Cl)cc2)nc2c(Cl)cccc12` (stereo not drawn), for which the growth inhibition was 4%.

Regarding `CCCCCCCCCCCCS`, the growth inhibition is 6%.

Consider `COC(=O)c1nc(=S)[nH]c(C(=O)OC)c1C(=O)c1ccc([N+](=O)[O-])cc1`, for which the growth inhibition was 93% (active).

For `Cc1[nH]c2ccccc2c1C1=CC2(C)Nc3ccccc3C2C(C)(C)C1` (stereo not drawn), the growth inhibition is 28%.

With `CCCCCCCCN(CCCCCCCC)CC(O)c1cc(-c2ccc(OC)cc2)nc2cc(Cl)ccc12` (stereo not drawn), the growth inhibition was 84% (active).

For the molecule `O=C(CC(C[N+](=O)[O-])c1ccc2c(c1)OCO2)c1ccccc1` (stereo not drawn), the growth inhibition is 9%.

As to `CN(C)CCN(C)CCC(=O)/C=C/c1ccccc1`, the growth inhibition is 99% (active).

With `NC(N)=NC(N)=Nc1ccc(-c2ccccc2)cc1`, the growth inhibition was 96% (active).

Consider `O=[N+]([O-])c1ccccc1NCCO`, for which the growth inhibition was 3%.

Regarding `Cn1c2c(c3ccccc31)CCN(CCN1CCN(c3cccc(Cl)c3)CC1)C2=O`, the growth inhibition is 10%.

`CC(=O)Oc1c2c(c(C)c3ccccc13)C(=O)c1cccnc1C2=O`: the growth inhibition is 2%.

In the case of `O=C(/C(=C/c1ccc2c(c1)OCO2)c1ccccc1)c1ccc(OCCN2CCCC2)cc1`, the growth inhibition was 19%.

For the molecule `O=C1C(=O)c2cc(Cl)ccc2-c2ccc(Cl)cc21`, the growth inhibition was 95% (active).

As for `C/C(=N/NC(=O)Nc1ccc(N=Nc2ccccc2)cc1)c1cccnc1`, the growth inhibition is 25%.

Take `CC(Cl)C(=O)Nc1cc2ccccc2oc1=O` (stereo not drawn): the growth inhibition was -3%.

Regarding `CC(C)c1ccc2c(c1)CCC1C(C)(CN)CCCC21C` (stereo not drawn), the growth inhibition is 100% (active).

For the molecule `CN(NC1OC(=O)c2ccccc21)c1ccc(C(F)(F)F)cc1[N+](=O)[O-]` (stereo not drawn), the growth inhibition is 48%.

`CCCC(CC)c1c(O)c(O)c(C(CC)CCC)c(C(CC)CCC)c1C(CC)CCC` (stereo not drawn): the growth inhibition was 87% (active).
